The nature of experiment [1]: inhibitors of TNFa-induced NFkB p65 translocation, primary screen, imaging, HUVEC, MLSMR starter and 10KST1 sets (AID 438;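 active = inhibition above 20% together with a positive visual image hit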;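 note: compound added about 3h40 before a 20 min TNFalpha stimulation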;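 for inhibition: signal is the nuclear over cytoplasmic p65 intensity ratio per well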). To be noted: HUVEC TNFa-induced p65 nuclear translocation; cell count: measured here: nuclei count (cytotoxicity indicator), at 2.08 µM; inhibition: at 2 µM, stronger effect = higher value, 0% TNFa-plus-vehicle, 100% no-TNFa wells.
Experiment [2] can be described thus: reduction of polyQ htt aggregates in cells – imaging, exon1htt(103Q)mCFP cells, high-content imaging, primary screen (AID 483;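 active = visual image review flags a hit and inhibition of aggregation exceeds 20%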;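 note: compound exposure lasted 3 days before fixation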;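 for nuclei count: percent of the per-plate median nuclei count of sample wells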). To be noted: exon1htt(103Q)mCFP cell line, aggregate imaging, at 2 µM; inhibition of aggregation: stronger effect = higher value; nuclei count: measured here: cell count, toxicity.
Experiment [3] can be described thus: endothelial E-selectin expression blockers – imaging, HUVEC, immunofluorescence, MLSMR starter and 10KST1 sets, primary screen (AID 487;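 active = visually confirmed hit in the image check and inhibition above 20%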;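 for inhibition: signal is fraction of cell area covered by stained E-selectin grains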;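 for nuclei count: 100% = median nuclei count of all wells on the same plate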). To be noted: HUVEC TNFalpha-induced E-selectin immunofluorescence imaging, at 2 µM; inhibition: stronger effect = higher value; nuclei count: measured here: cell number, toxicity.
Experiment [4] is described as follows: Primary imaging screen for DUSP6 inhibitors that restore phospho-Erk in transfected HeLa cells, chemical complementation (AID 609;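 active = compounds giving at least 50% inhibition in the cell-based MKP-3 phosphatase rescue imaging test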;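 for inhibition: phospho-Erk level distribution per well compared with pooled transfected vehicle control wells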). The following applies: HeLa MKP-3 transfected, phospho-Erk imaging KS statistic, at 10 µM, cells stimulated with TPA for 15 min.
Experiment [5] has as its target Dual specificity protein phosphatase 6 (Homo sapiens) (UniProt Q16828). Described as above. To be noted: HeLa MKP-3 transfected, phospho-Erk imaging KS statistic; at 10 µM; stronger effect = higher value; cells stimulated with TPA for 15 min.
The target of experiment [6] is Voltage-gated potassium channel subunit beta-2 (Rattus norvegicus) (UniProt P62483). In words: inhibitors of rat Kvbeta2 reductase activity – biochemical, NADPH fluorescence, primary screen (AID 622;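 active = fluorescence slope higher than the sample average by over 3 SD, cut at about -0.22 in these data, passing the limit was not always enough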;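 note: slope of raw intensity against log time taken from 70 to 1610 s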). The following applies: recombinant KvBeta, 4-cyanobenzaldehyde reduction, at 10 µM, stronger effect = higher value.
Experiment [7] has the same target. The experiment in a line: enhancers of rat Kvbeta2 NADPH turnover – biochemical, NADPH fluorescence, primary screen (AID 623;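 active = NADPH fluorescence slope more negative than the mean of all samples by about 3 SD, 99.7% confidence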;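 note: fluorescence intensity change per second fitted from 20 to 320 s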). The following applies: Recombinant KvBeta, NADPH fluorescence decrease slope, 10 min; at 10 µM; stronger effect = lower value.
The target of experiment [8] is Alpha-2C adrenergic receptor (Homo sapiens) (UniProt P18825). In words: compounds altering alpha2C-coupled GIRK flux – cell-based, HEK293 alpha2C/GIRK1/2, thallium flux, primary screen (AID 624;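 active = fluorescence slope after compound addition differing from the mean of all screened samples at 99.7% confidence, in either direction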;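 note: slope of fluorescence ratio to pre-addition baseline per second over 15 to 24 s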). The following applies: thallium flux BTC fluorescence, at 10 µM, actives lie on both sides.
Experiment [9] is described as follows: inhibitors of larval lipid processing in zebrafish, primary screen, whole organism, PED6 fluorescence, gall bladder and intestine (AID 686).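 Note: larvae 5 to 7 days old with five fish per well; signal comes from phospholipase A2 cleavage of quenched PED6 carried via bile; overnight exposure to compound and PED6 before scoring.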 To be noted: Zebrafish larvae PED6 lipid processing, fluorescence scoring; screened at 20 µM (by protocol).
Experiment [10] can be described thus: loss of swimming-algae plug formation – whole organism, Chlamydomonas reinhardtii, WT vs cilia-less mutant, absorbance, 96-well, primary screen (AID 463189;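 active = inhibition at or above 50% relative to wild type and mutant plate controls; inactive = inhibition below 50%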;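 note: 0% = wild type cc124 cells in DMSO and 100% = ciliumless bld1 mutant cells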). To be noted: Chlamydomonas reinhardtii gravitaxis, OD600 absorbance, 2 days; at 10 µM; stronger effect = higher value.
The nature of experiment [11]: blockers of RIG-like receptor reporter activation – cell-based, Sendai virus stimulus, luciferase, 10K MLSCN set, TLR/RLR signaling modifier project, primary screen (AID 602276;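 active = inhibition at or above 50% at 10 µM; inactive = inhibition below 50%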;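 note: firefly luciferase from ISG56 promoter only with Renilla not read in this screen; 0% = Sendai virus plus DMSO and 100% = medium plus DMSO without virus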). To be noted: HEK293 RL24 IRF3 luciferase reporter, at 10 µM, stronger effect = higher value. Background: Reporter assays use an easily measured gene product as a stand-in for the process of interest.
Experiment [12] is described as follows: TLR3 IRF3 reporter activation blockers – cell-based, poly I:C stimulus, luciferase, 10K MLSCN set, primary screen (AID 602277;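 active = inhibition of the reporter signal at or above 50%; inactive = inhibition below 50%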). The following applies: HEK293-TLR3 RL24 IRF3 luciferase reporter, at 10 µM, stronger effect = higher value.
The mark [13] stands for this setting: measured here: cell density z-score.
[14] abbreviates: measured here: nuclear c-Myc green intensity z-score.
[15] abbreviates: measured here: nuclear pErk red intensity z-score, stronger effect = higher value.

Active and inactive are the calls of the source.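 Rule for the calls, unless noted: active = a full or partial loss of lipid-probe fluorescence in the fish gall bladder, intestine or both, judged by eye; inactive = no fluorescence loss, or compound toxic to the fish.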

Experimental findings from PubChem BioAssay are described below.

A word on the inhibition: it is the relative decrease from the control value, in per cent.

Sequence of Dual specificity protein phosphatase 6 (Homo sapiens) (Q16828 whole entry, looked up): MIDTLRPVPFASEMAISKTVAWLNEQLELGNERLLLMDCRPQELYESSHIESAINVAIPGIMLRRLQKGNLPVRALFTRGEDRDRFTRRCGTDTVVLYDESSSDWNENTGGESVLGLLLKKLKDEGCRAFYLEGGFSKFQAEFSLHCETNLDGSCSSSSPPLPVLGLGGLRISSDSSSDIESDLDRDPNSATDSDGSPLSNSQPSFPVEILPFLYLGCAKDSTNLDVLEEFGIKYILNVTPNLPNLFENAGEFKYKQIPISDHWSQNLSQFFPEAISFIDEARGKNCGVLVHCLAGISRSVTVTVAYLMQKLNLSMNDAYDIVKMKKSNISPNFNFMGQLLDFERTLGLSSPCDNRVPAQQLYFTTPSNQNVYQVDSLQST
Sequence of Alpha-2C adrenergic receptor (Homo sapiens) (P18825 whole entry, looked up): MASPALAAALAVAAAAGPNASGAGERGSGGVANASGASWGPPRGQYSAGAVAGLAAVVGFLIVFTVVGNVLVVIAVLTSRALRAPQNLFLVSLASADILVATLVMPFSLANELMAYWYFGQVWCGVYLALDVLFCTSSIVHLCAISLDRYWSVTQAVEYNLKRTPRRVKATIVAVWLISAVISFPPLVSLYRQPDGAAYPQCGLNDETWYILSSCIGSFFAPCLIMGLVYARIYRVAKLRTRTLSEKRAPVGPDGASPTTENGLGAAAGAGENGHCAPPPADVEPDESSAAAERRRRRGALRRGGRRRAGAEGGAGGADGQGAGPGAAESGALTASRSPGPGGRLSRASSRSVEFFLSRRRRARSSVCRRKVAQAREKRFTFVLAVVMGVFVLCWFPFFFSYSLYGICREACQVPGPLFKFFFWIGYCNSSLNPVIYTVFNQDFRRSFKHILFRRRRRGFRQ
Sequence of Voltage-gated potassium channel subunit beta-2 (Rattus norvegicus) (P62483 whole entry, looked up): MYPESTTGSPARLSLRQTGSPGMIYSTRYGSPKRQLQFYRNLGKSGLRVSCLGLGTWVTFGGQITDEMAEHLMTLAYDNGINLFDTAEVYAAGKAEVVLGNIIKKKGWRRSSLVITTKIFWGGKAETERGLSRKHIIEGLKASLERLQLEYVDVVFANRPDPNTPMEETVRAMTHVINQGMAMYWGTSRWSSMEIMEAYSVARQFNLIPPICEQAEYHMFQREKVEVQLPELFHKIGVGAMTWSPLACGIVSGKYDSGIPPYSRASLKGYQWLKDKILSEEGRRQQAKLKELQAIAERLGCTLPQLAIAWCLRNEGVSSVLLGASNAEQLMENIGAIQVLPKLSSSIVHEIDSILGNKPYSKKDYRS

`CN(Cc1ccccc1)Cc1c[nH]c2ccccc12`: the cell count in [1] is 531. The inhibition is -15.1% (inactive) in [1]; -35.1% (inactive) in experiment [3]; -4.27% (inactive) in [5]; 22.7% (inactive) in [10]; 13.3% (inactive) in [11]; 24.2% (inactive) in [12]. Moreover, in experiment [2], the inhibition of aggregation is -1% (inactive). For the same molecule, the nuclei count was 83.3% in experiment [2] and 121% in experiment [3]. In addition, the figures for the z-score in experiment [4] (setting [13]), in experiment [4] (setting [14]) and in [4] (setting [15]) were -0.293, -1.22 and -1.11, respectively. The fluorescence slope in experiment [6] is -0.409 (inactive). Besides, the NADPH fluorescence slope in experiment [7] was -4.2e-05 (inactive). Further, the slope in experiment [8] is 0.00379 (inactive). Moreover, in experiment [9], the result was inactive.
Consider `Nc1ccc2cn[nH]c2c1`, for which the cell count in [1] amounted to 616. Moreover, the inhibition in experiment [1] was 0.3% (inactive); in experiment [3], -58.4% (inactive); in [5], 5.79% (inactive); in [10] it was -10.8% (inactive); in experiment [11] it was 3.56% (inactive); in experiment [12] it was 33% (inactive). Besides, the inhibition of aggregation in experiment [2] was 9% (inactive). Besides, the results for the nuclei count in experiment [2] and in [3] were 94.8% and 123%, respectively. Moreover, the z-score was -0.59 in experiment [4] (setting [13]), 0.481 in experiment [4] (setting [14]) and -0.693 in experiment [4] (setting [15]). Also, the fluorescence slope in [6] was -0.531 (inactive). Besides, in [7], the NADPH fluorescence slope is -2.3e-05 (inactive). In addition, the slope in experiment [8] was 0.00412 (inactive). The molecule was classed as inactive in experiment [9].
Turning to `CCOC(=O)C1CCN(c2nc3ccccc3nc2C(C#N)C(=O)OC(C)C)CC1` (stereo not given), the cell count in experiment [1] is 520. The inhibition in [1] is -11.5% (inactive); in [3], -90.1% (inactive); in experiment [5], -4.27% (inactive); in experiment [10], 9.67% (inactive); in experiment [11], -15.8% (inactive); in experiment [12], -37.7% (inactive). In addition, the inhibition of aggregation in experiment [2] was -208% (inactive). In addition, the nuclei count in experiment [2] was 104%; in experiment [3], 128%. Besides, the z-score is -0.0557 in experiment [4] (setting [13]), 0.253 in experiment [4] (setting [14]) and -0.0521 in [4] (setting [15]). The fluorescence slope in [6] was -0.341 (inactive). For the same molecule, in [7], the NADPH fluorescence slope is -2.3e-08 (inactive). Besides, the slope in experiment [8] is 0.00139 (inactive). Also, the call in experiment [9] was inactive.
Take `CCC(=O)Oc1ccc(C(CC)C(CC)c2ccc(OC(=O)CC)cc2)cc1` (stereo not given): the cell count in experiment [1] came out at 548. Further, the inhibition in experiment [1] is -8% (inactive); in experiment [3], -70.7% (inactive); in experiment [5], -4.44% (inactive); in [10] it was 0.847% (inactive); in experiment [11], 12.9% (inactive); in experiment [12], 33.2% (inactive). Moreover, in experiment [2], the inhibition of aggregation was -5.4% (inactive). The nuclei count turned out to be 107% in experiment [2] and 132% in experiment [3]. Also, the z-score is -1.07 in experiment [4] (setting [13]), 0.0699 in experiment [4] (setting [14]) and 1.82 in experiment [4] (setting [15]). The fluorescence slope in experiment [6] was -0.48 (inactive). The NADPH fluorescence slope in experiment [7] was 1.7e-05 (inactive). In addition, the slope in experiment [8] was 0.0054 (inactive). Also, the molecule was called inactive in [9].
Consider `O=C(NC1CCS(=O)(=O)C1)N1CCCCC1` (stereo not given), for which the cell count in experiment [1] stood at 486. For the same molecule, the inhibition in [1] is 0.6% (inactive); in experiment [3], -68.8% (inactive); in experiment [5], 1.6e-07% (inactive); in experiment [10], -28.4% (inactive); in experiment [11], 11.2% (inactive); in experiment [12], 18.8% (inactive). Moreover, the inhibition of aggregation in [2] is -3.3% (inactive). Also, the figures for the nuclei count in experiment [2] and in [3] were 106% and 126%, respectively. Also, the z-score in experiment [4] (setting [13]) was -0.342; in [4] (setting [14]), 1.35; in [4] (setting [15]) it was 0.612. Further, in experiment [6], the fluorescence slope is -0.485 (inactive). Also, in experiment [7], the NADPH fluorescence slope was -6.6e-05 (inactive). In addition, the slope in [8] was 0.00544 (inactive). Further, the call in [9] was inactive.
